HP1b chromo inh – inhibitors of HP1-beta chromodomain binding to methylated histone tails; AlphaScreen HP1-beta / biotin-H3K9me3 peptide binding; Potency, µM (titrated, usually from 114 µM), for the others: at the top dose activity change, negative = inhibition, most hits filed as inhibitors; P83916; actives 0.56% (n = 390,000); AID 540317; note: nearly all actives have a fitted effect of over 70% in size
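HP1-beta protein (50 nM final) preincubated 30 min at room temperature with biotinylated H3(1-18)K9me3 peptide (50 nM) in PBS pH 7.4, 0.01% Tween-20, then compound added for 30 min. AlphaScreen streptavidin donor/nickel chelate acceptor beads (10 ug/mL final), 30 min dark, luminescence read.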
GLS inhibitor – glutaminase GLS (human) inhibition; GLS enzymatic activity, qHTS titration; Potency, µM (titrated, usually from 45.5 µM), for inactives: top-dose activity change, negative = inhibition, actives largely listed as inhibitors; actives 0.21% (n = 410,000); note: % is set by controls: 0 for no effect and ±100 for the full control effect
Target sequence (O94925 whole entry, looked up): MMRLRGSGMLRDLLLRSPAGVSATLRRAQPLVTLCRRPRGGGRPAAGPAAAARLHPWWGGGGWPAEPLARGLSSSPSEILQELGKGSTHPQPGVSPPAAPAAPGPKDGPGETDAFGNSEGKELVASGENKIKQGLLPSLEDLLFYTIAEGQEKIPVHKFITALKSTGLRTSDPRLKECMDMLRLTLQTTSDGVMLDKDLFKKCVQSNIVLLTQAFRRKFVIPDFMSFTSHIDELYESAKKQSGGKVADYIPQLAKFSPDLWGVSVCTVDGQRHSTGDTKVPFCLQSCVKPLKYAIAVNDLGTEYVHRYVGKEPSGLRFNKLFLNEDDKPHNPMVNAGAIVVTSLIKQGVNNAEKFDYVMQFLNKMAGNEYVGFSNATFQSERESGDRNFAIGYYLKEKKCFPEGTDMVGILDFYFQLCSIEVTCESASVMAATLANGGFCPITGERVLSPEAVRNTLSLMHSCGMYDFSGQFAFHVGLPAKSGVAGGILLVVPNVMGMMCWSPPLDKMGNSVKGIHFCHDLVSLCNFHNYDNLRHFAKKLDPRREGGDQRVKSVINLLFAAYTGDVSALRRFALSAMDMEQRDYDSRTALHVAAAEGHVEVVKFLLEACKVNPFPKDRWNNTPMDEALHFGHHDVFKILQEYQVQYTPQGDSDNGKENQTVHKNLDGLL
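hKGA; 45 mM KH2PO4 pH 8.2 + 0.02% Tween-20; cpd via pin tool; 1 mM Gln soln; GluOx/HRP/Amplex Red; RT 30 min; fluor. t0 & final.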
G9a inh – inhibitors of human histone lysine methyltransferase G9a; AID 504332; actives 8.8% (n = 350,000); Q96KQ7; G9a H3K9 monomethylation, AlphaScreen, 2 h; Potency, µM (highest dose often 102 µM), without a hit: at the highest dose activity, negative = inhibition, most hits filed as inhibitors; note: % is set by controls: 0 for no effect and ±100 for the full control effect; nearly all actives have a fitted effect of over 75% in size
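Methyltransferase reactions run at room temperature for 2 h (20 nM enzyme, 500 nM biotin-H3K9 peptide, 20 uM SAM) after a 15 min compound preincubation; product detected by AlphaScreen beads and anti-H3K9me1 antibody.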
BAZ2B block – inhibitors of human BAZ2B bromodomain; Q9UIF8; AlphaScreen BAZ2B-H3K14Ac peptide displacement; Potency, µM (series often up to 114 µM), inactives show at the top dose activity change, negative = inhibition, most hits filed as inhibitors; actives 4.4% (n = 360,000); note: % is set by controls: 0 for no effect and ±100 for the full control effect; nearly all actives have a fitted effect of over 60% in size
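AlphaScreen displacement: compounds (up to 110uM) incubated 30 min at room temperature with a preformed 50 nM BAZ2B/50 nM biotinylated H3K14Ac peptide complex in PBS pH 7.4 with Tween-20. Donor and acceptor beads at 10 ug/mL final added, 20 min light-protected before reading.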
JMJD2A Tudor – blocks the human JMJD2A Tudor domain | actives 4.4% (n = 390,000) | AlphaScreen JMJD2A-Tudor / H3K4me3 peptide binding | O75164 | Potency, µM (series often up to 114 µM), inactives show at the highest dose activity change, negative = inhibition, actives largely listed as inhibitors | AID 504339; note: % is set by controls: 0 for no effect and ±100 for the full control effect; nearly all actives have a fitted effect of over 50% in size
* hit, by the source's call; ? = inconclusive; . = not tested or not shown; ! = not active in a repeat; [ ] = remark or other dose. Shown are actives, neighbours in structure and some others; about 10% of the full set was active somewhere. Calls come from the whole dose curve; as a rule, active = well fitted curve in the direction sought with a large enough effect; inconclusive = small, poorly fitted or top-dose-only effect, or another doubt; inactive = no such curve, though single readings can be large; an effect the other way counts as inactive or inconclusive. Potency is the fitted concentration of half-maximal effect.

SMILES	HP1b chromo inh	GLS inhibitor	G9a inh	BAZ2B block	JMJD2A Tudor
CCOc1ccc(C=NN2CCCCCC2)cc1OCC	?	5.7%	.	.	39.8µM*
CC(N)c1csc(Nc2ccc(C(=O)NCCCO)cn2)n1 (stereo not given)	.	-7.6%	.	.	.
O=C(N/N=C/c1cccc([N+](=O)[O-])c1)c1cc(-c2ccccc2)nc2ccccc12	14.6%	6.7%	24.8%[59 µM]	11.1%	-9.2%
CN(C)c1ccc(N2C(=O)CC(Nc3ccc(N4CCOCC4)cc3)C2=O)cc1 (stereo not given)	23.7%	-1.4%	?	2.2%	-12.0%
CN(C)c1ccc(C(=C2C=CC(=[N+](C)C)C=C2)c2ccccc2)cc1	.	25.6%	11.2µM*	.	.
COc1ccc(NC(=O)Cn2nnc(C(=O)NCc3ccc4c(c3)OCO4)c2N)c(OC)c1	10.8%	17.1%	7.2%[59 µM]	-4.2%	28.2µM*
CCCCn1c(-c2ccc(S(=O)(=O)N3CCOCC3)cc2)csc1=Nc1ccccc1	?	2.9%	5.62µM*	?	?
COC(=O)C1CCN(S(=O)(=O)CCNC(=O)c2cccc(OC)c2)CC1	17.7%	4.5%	35.5µM*	9.2%	-2.1%
Cc1cccc(CS(=O)(=O)Cc2ccc(C(=O)NCCc3ccccc3)o2)c1	-3.8%	12.1%	36.8%[59 µM]	-2.3%	-32.9%
CCc1ccc(CN2CCc3nc(N4CCN(CC)CC4)ncc3C2)cc1	11.3%	24.2%	?	56.2µM*	?
COc1cc(/C=N/n2cnnc2)ccc1OCCOc1ccccc1	16.8%	-1.5%	-24.4%	-3.3%	-20.8%
CC1(C)CC2(C)Nc3ccccc3N2C(=S)N1 (stereo not given)	15.7%	14.6%	5.6%[59 µM]	-9.0%	-14.3%
COC(=O)/C(=C(/F)SCC(C)=O)C(F)(F)F	.	.	15.8µM*	-29.6%	.
C[C@@H]1CN([C@H](C)CO)C(=O)c2cc(NC(=O)Nc3ccc(C(F)(F)F)cc3)ccc2O[C@H]1CN(C)Cc1ccc(Cl)c(Cl)c1	28.3%	0.9%	.	.	-29.5%
CCN(CC)C(=O)C1=C(C)N(Cc2ccc(C(C)(C)C)cc2)C(=O)C(CC(=O)NC2CCCCC2)C1 (stereo not given)	.	0.5%	.	.	.
Cc1cccc(NC(=O)C2CCCC2)c1	18.6%	6.2%	25.0%[59 µM]	12.9%	-4.5%
Cc1cc(C(=O)Nc2sc(C)c(C)c2C#N)no1	11.2%	20.9%	?	0.9%	-11.5%
CCOc1ccc(S(=O)(=O)N(C)c2ccc(OCC(=O)Nc3nc(-c4cc(OC)ccc4OC)cs3)cc2)cc1	6.0%	3.8%	50.1µM*	5.0%	-13.7%
Cc1ccc2[nH]cc(S(=O)(=O)c3ccc(F)cc3)c(=O)c2c1	15.9%[57 µM]	?	-2.2%	7.2%	-8.9%
O=[N+]([O-])c1ccc(O)c(/C=N/Nc2ccccn2)c1	23.5%	20.7%	-14.7%	4.47µM*	?
O=C(CSc1nccn1Cc1ccccc1)Nc1nc2ccccc2s1	-5.0%[57 µM]	1.6%	-43.0%[59 µM]	?	50.1µM*
O=C1NC2(CCCCC2)C(=O)N1/N=C/c1ccc(O)cc1O	-18.5%	20.1%	3.98µM*	?	-15.3%[11.4 µM]
O=C(/C=C/c1ccc(OCc2cccc(Cl)c2)cc1)N1CCOCC1	36.9%	-2.4%	4.1%	-26.0%	-17.7%
COc1cc(/C=C2\SC(=S)N(CCC(=O)N3CCN(C)CC3)C2=O)cc(OC)c1OC	?	-9.1%	50.1µM*	-13.1%	?
CCOc1cc(-c2nnc(SCC(=O)NCCCOC)nc2-c2ccc(OC)c(OCC)c2)ccc1OC	4.8%	-9.1%	?	?	-8.7%
SMILES	HP1b chromo inh	GLS inhibitor	G9a inh	BAZ2B block	JMJD2A Tudor
COC(=O)c1ccc(C(=O)O)nc1	?	3.5%	.	17.8µM*	12.6µM*
Cc1cc(C)nc(NC(=O)c2ccc(Cl)cc2[N+](=O)[O-])c1	21.2%	4.8%	30.6%[59 µM]	-1.5%	-0.7%[57.1 µM]
COc1ccc(CCN2CC(C(=O)NCCc3cnn(C)c3)CCC2=O)cc1 (stereo not given)	21.9%	-1.3%	23.2%	-5.3%[57.1 µM]	20µM*
CCN1CCN(c2ncnc3c2nnn3Cc2ccccc2)CC1	17.0%	0.6%	39.8µM*	-0.3%	-13.2%
CCn1c(C(O)c2cc(OC)c(OC)c(OC)c2)nc2ccccc21 (stereo not given)	16.2%	3.2%	18.8%	-27.9%	-9.1%
COc1ccc(CCN2C(=S)N(c3ccc(Cl)cc3)C(=O)C2CC(N)=O)cc1OC (stereo not given)	?	-7.3%	-10.9%	-0.7%	-6.2%
O=C1CN(CC(=O)Nc2ccc(SC(F)F)cc2)CCN1	75.9%	-2.4%	-11.2%	-4.1%	-6.3%
C#CCOCCOCCOCCNc1nc(N2CCN(C(=O)[C@H](CCC(=O)O)n3cc([C@@H](N)CCCCN)nn3)CC2)nc(N2CCN(C(=O)[C@H](CCC(=O)O)n3cc([C@@H](N)CCCCN)nn3)CC2)n1	-9.2%	-2.2%	.	.	56.2µM*
CC(C)(c1ccccc1)c1ccc(OCCCN2CCNCC2)cc1	?	?	15.8µM*	20µM*	1.12µM*
O=C(NCCCn1ccnc1)C1CCCN(S(=O)(=O)c2ccc(F)cc2)C1 (stereo not given)	23.2%	-2.6%	13.9%[59 µM]	-11.5%	12.6µM*
COC(=O)[C@@]1(Cc2ccccc2)[C@@H]2C(=CC(=O)[C@H]2CC(=O)C(=O)N(C)C)CN1C(=O)c1ccccc1	32.7%	-7.0%	?	-5.6%	-14.0%
CC(C)CCC(O)(CCC(C)C)C(=O)NNc1ccccc1	32.5%	18.0%	50.1µM*	-5.0%	2.5%[57.1 µM]
O=C(C1=C(O)C(=O)N(CC2CCCO2)C1c1ccccc1)c1ccco1 (stereo not given)	-12.8%	0.0%	44.7µM*	-2.3%	-15.5%
CNCCCOc1ccc(C(C)(C)c2ccccc2)cc1	.	.	7.94µM*	79.4µM*	.
N#CCCN1CCN(S(=O)(=O)c2ccc(S(=O)(=O)N3CCCCCC3)cc2)CC1	39.3%	2.3%	-12.9%[59 µM]	7.9%	0.0%
COc1ccc(NC(=O)Cn2nnc(-c3ccccc3NC(=O)c3cccs3)n2)cc1	25.3%	4.2%	4.3%[59 µM]	6.9%	-7.2%
COC(=O)c1ccc(=O)c2nc3/c(=C/O)c(O)cc(=O)c3[nH]c12	-69.1%	5.01µM*	0.794µM*	0.708µM*	0.631µM*
O=C(N/N=C/c1cccnc1)c1cccs1	21.7%	-4.2%	-3.0%	0.2%	-0.7%
Cc1cccc(OC(=O)c2nc(SCc3ccccc3F)ncc2Cl)c1	139.1%	-0.1%	148.0%[59 µM]	103.6%	39.6%
Cn1cc(C(F)(F)F)nc1-c1ccc(OCC(O)CNCCOc2ccc(O)c(C(N)=O)c2)cc1 (stereo not given)	14.5%	14.6%	25.1µM*!	-7.6%	-18.0%
N#C/C(C(=O)N1CCOCC1)=c1\s/c(=C/c2ccncc2)c(=O)n1-c1ccccc1	.	.	6.2%[59 µM]	.	.
COc1ccccc1-n1c(SCC(=O)Nc2nnc(C)s2)nc2c(c1=O)SCC2	15.1%	2.6%	?	-18.6%	-16.5%
Cc1ccc(Cl)cc1N1CCN(C(c2ccc(F)cc2)c2nnc(-c3ccccc3)o2)CC1 (stereo not given)	11.8%	-2.0%	?	-18.9%	?
